What was measured:
Type in all cases: functional
[1] = test system: Plasmodium falciparum; assay: GSK_TCMDC: Inhibition of Plasmodium falciparum 3D7 in whole red blood cells, using parasite LDH activity as an index of growth. Test compounds present at 2uM
[2] = test system: Plasmodium falciparum; assay: GSK_TCMDC: Inhibition of Plasmodium falciparum Dd2 in whole red blood cells, using parasite LDH activity as an index of growth. Test compounds present at 2uM
[3] = test system: HepG2; assay: GSK_TCMDC: Percent inhibition of human HepG2 cell line. Test compounds present at 10uM.

| SMILES | Inhibition [1] [%] | Inhibition [2] [%] | Inhibition [3] [%] |
| --- | --- | --- | --- |
| O=C(Nc1ccc(N2CCCCC2)c(Cl)c1)c1nc[nH]n1 | 93 | 93 | 0 |
| COc1cc2ncnc(Nc3ccc(OCc4ccccc4)c(I)c3)c2cc1OC.Cl | 98 | 62 | 11 |
| Cc1ccc(NC(=O)c2cccc(CN3CCCN(Cc4cccc(O)c4)CC3)c2)cc1F.O=C(O)C(F)(F)F | 99 | 45 | 20 |
| CN(C)Cc1ccc(-c2cccc(Nc3nccc(NCC(O)c4ccccc4)n3)c2)cc1 (stereo unspecified) | 100 | 100 | 74 |
| O=C(/C=C/c1ccc(C(F)(F)F)cc1)NCCCCCN1CCCN(C(=O)Nc2ccc(Cl)cc2)CC1 | 99 | 0 | 28 |
| Cc1cccc2nc(-c3ccc(-c4cccc(NC(=O)C(C)CN(C)C)c4)cc3)[nH]c12 (stereo unspecified) | 99 | 61 | 20 |
| COc1cccc(C(=O)Nc2sc3c(c2C(N)=O)CCCC3)c1OC | 99 | 8 | 6 |
| O=C(CCNc1ccnc(NCC2CCCCC2)n1)Nc1ccccc1.O=C(O)C(F)(F)F | 95 | 48 | 55 |
| COc1ccccc1-c1csc(C(=O)NC2CCCCN(Cc3ccc(C(C)(C)C)cc3)C2)c1.O=C(O)C(F)(F)F (stereo unspecified) | 99 | 8 | 13 |
| O=C(/C=C/c1ccc(Cl)c(Cl)c1)NCCCCCN1CCC(NS(=O)(=O)c2cc(Cl)cc(Cl)c2)CC1 | 83 | 5 | 7 |
| O=C(/C=C/c1ccc(Cl)c(Cl)c1)NCCCCCN1CCC(NC(=O)Nc2cc(F)ccc2F)CC1 | 98 | 22 | 78 |
| Cl.Nc1nc(N)c2c(ccc3c2ccn3C2CCCCC2)n1 | 97 | 46 | 67 |
| COc1ccc(NC(=O)[C@H](CC(C)C)Nc2cc(C)nc(NCCc3ccccc3OC)n2)cc1.O=C(O)C(F)(F)F | 99 | 68 | 9 |
| COc1ccc(NC(=O)Nc2ccc(-c3ccccc3)cc2)cc1Cn1cnc(N2CCCNCC2)cc1=O.O=C(O)C(F)(F)F | 100 | 38 | 24 |
| C=CCNc1cc(-c2ccccn2)nc(-c2ccccn2)n1 | 94 | 79 | 78 |
| NC1CCN(Cc2ccc(-c3ccc(-c4nc5ccccc5[nH]4)s3)cc2)C1.O=C(O)C(F)(F)F (stereo unspecified) | 100 | 99 | 32 |
| COc1ccc(Nc2ncc3c(-c4cccc(NC(=O)Cc5cccnc5)c4)c[nH]c3n2)cc1OC | 98 | 85 | 27 |
| CC(C)Cc1ccc(N2CCN(CCCCNC(=O)c3ccc(NC(=O)c4cc(C(F)(F)F)cc(C(F)(F)F)c4)cc3)CC2)cc1 | 100 | 100 | 15 |
| C/N=C(/Nc1c(Cl)cccc1Cl)N(C)C.O=C(O)/C=C/C(=O)O | 98 | 1 | 0 |
| C[C@H]1CN(Cc2cccc(-c3cc(CNC(=O)c4cccc(CN5CCN(CCOc6ccccc6)CC5)c4)ccc3F)c2)CCN1.O=C(O)C(F)(F)F | 91 | 88 | 59 |
| COc1cc(OC)cc(-c2nn(-c3ccc([N+](=O)[O-])cc3Cl)c(=S)n2Cc2ccco2)c1 | 100 | 100 | 15 |

| SMILES | Inhibition [1] [%] | Inhibition [2] [%] | Inhibition [3] [%] |
| --- | --- | --- | --- |
| CCN(c1ccc(F)cc1)S(=O)(=O)c1cc(Br)cc2c1N(C(=O)C1CC1)CC2 | 88 | 79 | 0 |
| CN1CCN(CCCNCc2cccc(-c3ccc(CNCCc4ccccc4)cc3)c2)CC1.O=C(O)C(F)(F)F | 100 | 20 | 36 |
| CCN1CCN(c2ccc(NC(=O)c3cc4c(C)nn(-c5ccccc5)c4s3)cc2C)CC1 | 100 | 81 | 32 |
| COc1ccc2nccc([C@@H](O)CN3CCC(NC(=O)/C=C/c4cccc(C)c4)CC3)c2c1 | 84 | 28 | 16 |
| Clc1ncccc1-c1nc(NCCC(c2ccccc2)c2ccccc2)no1 | 94 | 82 | 12 |
| COc1ccc(CNCc2ccc(-c3ccc(-c4nc5cccc(C)c5[nH]4)cc3)cc2)cc1.O=C(O)C(F)(F)F | 100 | 97 | 53 |
| CCCC(C)NC(=O)[C@H]1CNCCN1C(=O)CCCc1ccccc1.O=C(O)C(F)(F)F (stereo partly specified) | 96 | 98 | 47 |
| Nc1nc(F)nc2nc[nH]c12 | 89 | 25 | 78 |
| Cc1cc(C2CCN(CCCCNC(=O)c3ccc(-c4ccc(C(F)(F)F)cc4)cc3)CC2)c(C)cc1OCCO | 99 | 3 | 31 |
| O=C(Nc1cccc(-c2cccc(CN3CCCC3)c2)c1)c1cccc(Cl)c1.O=C(O)C(F)(F)F | 89 | 30 | 44 |
| COc1cc2nc(C)nc(Nc3ccc(Cc4ccccc4)cc3)c2cc1OC.Cl | 100 | 99 | 16 |
| Cc1ccc(-c2nnc3c4ccccc4c(C)nn23)cc1S(=O)(=O)N1CCN(CCO)CC1 | 85 | 62 | 16 |
| COc1cc(C=Cc2ccc3ccccc3n2)cc(Br)c1OCC(=O)N(C)C | 99 | 87 | 28 |
| CO/C(=C\C=C\c1cc2cc(Cl)c(Cl)cc2[nH]1)C(=O)NC1CCN(CCCc2ccccc2)CC1 | 93 | 75 | 59 |
| Cc1cnc(NC(=O)c2cn(-c3ccccc3)nc2-c2cccs2)s1 | 91 | 1 | 0 |
| FC(F)(F)c1ccc2[nH]c(-c3ccc(-c4cccc(CNCCN5CCNCC5)c4)cc3)nc2c1.O=C(O)C(F)(F)F | 92 | 2 | 13 |
| CC(Cc1ccc(C(=O)Nc2ccc(CC(C)NCCc3cccc(Cl)c3)cc2)cc1)NCCc1ccc(C(F)(F)F)cc1 (stereo unspecified) | 100 | 88 | 98 |
| Cl.NC(=O)Nc1ccc2cn[nH]c2c1 | 97 | 0 | 4 |
| Cc1cccc2nc(-c3ccc(-c4ccc(NC(=O)NCc5cccc(F)c5)cc4)cc3)[nH]c12 | 97 | 12 | 46 |
| CCn1c(Sc2ccc(C#N)c([N+](=O)[O-])c2)nnc1-c1cccc(Cl)c1 | 95 | 88 | 0 |
| Brc1ccc(C=NNc2nc3ccccc3[nH]2)cc1 | 100 | 90 | 0 |

| SMILES | Inhibition [1] [%] | Inhibition [2] [%] | Inhibition [3] [%] |
| --- | --- | --- | --- |
| Cc1cccc(C(=O)Nc2ccnc(N(C)CCCN(C)Cc3cccc(O)c3)c2)c1.O=C(O)C(F)(F)F | 94 | 71 | 27 |
| CS(=O)(=O)Cc1ccc(Nc2nccc(NC3CCN(c4nccc(C(F)(F)F)n4)CC3)n2)cc1 | 88 | 23 | 34 |
| Cc1[nH]c(C)c(-c2ccc(-c3ccc(OC(F)(F)F)cc3)nc2)c(=O)c1Br | 97 | 97 | 26 |
| NC(=O)c1ccc(NCC(=O)Nc2cccc(-c3cccc(-c4nc5cc(C(F)(F)F)ccc5[nH]4)c3)c2)cc1 | 99 | 41 | 32 |
| COc1cc(C(C)C)ccc1N1CCN(CCCCNC(=O)c2ccc(NC(=O)c3ccc(Cl)cc3)cc2)CC1 | 98 | 81 | 25 |
| COc1ccc(C)cc1NC(=O)CSc1nc2cccnc2n1C1CCCCC1 | 89 | 78 | 14 |
| CC(C)(C)c1ccc(NC(=O)c2cccc(CN3CCCN(Cc4cccc(Cl)c4)CC3)c2)cc1.O=C(O)C(F)(F)F | 85 | 30 | 61 |
| Cc1nc(C)c(CC(=O)Nc2ccc(-c3cccc(-c4nc5cccc(C)c5[nH]4)c3)cc2)s1 | 100 | 38 | 41 |
| COc1cccc(-c2c(C#N)c(N)nc3c2c(C)nn3-c2ccccc2)c1O | 100 | 100 | 4 |
| CS(=O)(=O)O.FC(F)(F)COc1ccc2ccccc2c1CCNCCCCNCCc1c(OCC(F)(F)F)ccc2ccccc12 | 100 | 53 | 99 |
| O=c1cc(NCCCCNCc2cccc(Br)c2)[nH]c2ccccc12 | 98 | 19 | 0 |
| CCC[C@@H](/C=N/N(C)C(=O)OC(C)(C)C)NC(=O)[C@H](CC(C)C)NC(=O)c1cc2cccc(OC)c2o1 | 88 | 61 | 5 |
| COc1cc(C)nc2ccc(NC(=O)c3ccc(C(=O)Nc4ccc5nc(C)cc(OC)c5c4)cc3)cc12 | 96 | 72 | 27 |
| O=C(Nc1ccc(Cl)cc1)Nc1ccc(Cn2ncc(N3CCCNCC3)c(Cl)c2=O)cc1.O=C(O)C(F)(F)F | 85 | 11 | 49 |
| CCOc1ccc(-c2nonc2NC(=O)c2ccc(Cl)cc2)cc1OCC | 94 | 47 | 28 |
| COc1ccc(C(=O)CC(=O)c2ccc(OC)cc2OC)c(OC)c1 | 98 | 0 | 1 |
| CCCC(=O)Nc1ccc(OCCCN(Cc2cccc(C(F)(F)F)c2)c2ccc(C#N)c(C(F)(F)F)c2)cc1 | 90 | 89 | 0 |
| Nc1n[nH]c(-c2ccccc2Nc2ccnc3cc(-c4nccs4)ccc23)n1 | 100 | 94 | 98 |
| CCn1cc(C=C2Oc3c(ccc(O)c3CN3CCCCC3)C2=O)c2cc(OC)ccc21 | 99 | 99 | 0 |
| CC1(C)N=C(N)N=C(N)N1c1cc(Cl)c(Cl)c(Cl)c1.CCS(=O)(=O)O | 93 | 31 | 68 |

From ChEMBL document CHEMBL1157539, “Thousands of chemical starting points for antimalarial lead identification” (Nature, 2010)
